Each structure is given as a SMILES string. A number with no mark means an inactive call. Records with an inconclusive call do not appear. Activity calls are given as the source filed them. Unless noted, the call rests on the fitted dose curve; in most records, active means well fitted curve in the direction sought with a large enough effect in the repeat runs; inconclusive means weak or mixed curves; inactive means no such curve, though single readings can be large; an effect the other way counts as inactive or inconclusive.

From PubChem BioAssay (Tox21) come the findings set out here.

Assay [1] can be described thus: qHTS assay to identify small molecule agonists of the constitutive androstane receptor (CAR) signaling pathway - cell viability counter screen (AID 1224836). Further: nearly all actives have a fitted effect of over 45% in size. The procedure, abridged: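 Counter screen multiplexed with the CAR reporter readout: HepG2 cells co-transfected with hCAR and the CYP2B6-2.2kb construct receive a 15-concentration compound series and 0.75 uM PK11195 (final), then CellTiter-Fluor fluorescence is read after 23 h.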
(In general: qHTS replaces the single test concentration by a dilution series.)

Assay [2] can be described thus: qHTS assay to identify small molecule antagonists of the constitutive androstane receptor (CAR) signaling pathway - cell viability counter screen (AID 1224837). Further: nearly all actives have a fitted effect of over 45% in size. Put shortly:
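Using CellTiter-Fluor, viability is scored in HepG2 cells stably carrying hCAR and a 2.2kb CYP2B6 reporter after 23 hr compound exposure across 15 concentrations, with CITCO present at 50 nM.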

Assay [3] can be described thus: qHTS assay to identify small molecule antagonists of the estrogen related receptor signaling pathway with the pleiotropic PPARgamma coactivator (PGC) from Tox21 10K library - cell viability counter screen (AID 1224840; active means well fitted cell-killing curve with a large enough effect in the repeat runs, not every such curve was filed as active; further: nearly all actives have a fitted effect of over 40% in size). The procedure, abridged:
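Here the PGC/ERR cells serve as a cytotoxicity control: they are exposed to compounds for 17.5 hours at 37 C, and live-cell signal is quantified using CellTiter-Fluor fluorescence.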

A short description of assay [4]: qHTS assay to identify small molecule antagonists of the estrogen related receptor signaling pathway with the pleiotropic PPARgamma coactivator (PGC) from Tox21 10K library (AID 1224841; call rule not given here; further: actives are mostly falling curves and most rising ones were filed inactive; nearly all actives have a fitted effect of over 50% in size). The procedure, abridged:
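Each well held 2,000 PGC/ERR cells, pre-incubated six hours (37 C, 5% CO2). Test substances in DMSO were added by pin tool and left for 18 h at 37 C before luciferase detection by One-Glo.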

Assay [5] in a line: qHTS assay to identify small molecule agonists of the estrogen related receptor signaling pathway with the pleiotropic PPARgamma coactivator (PGC) from Tox21 10K library (AID 1224842). Further: nearly all actives have a fitted effect of over 15% in size. The procedure, abridged: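 PGC/ERR reporter cell line, 2,000 cells per well, incubated 6 h at 37 C before 23 nL compound in DMSO was added. After 18 h at 37 C, One-Glo luminescence read following 30 min at room temperature.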

Assay [6] addresses Thyrotropin receptor (Homo sapiens) (UniProt P16473). Description: qHTS assay to identify small molecule agonists of the thyroid stimulating hormone receptor (TSHR) signaling pathway (AID 1224843; calls by dose curve; further: nearly all actives have a fitted effect of over 45% in size). Put shortly: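 TSHR-HEK293 cells in agonist mode, 30 min room-temperature step, then cAMP measured by competitive HTRF (cAMP-d2 with anti-cAMP cryptate) after 1 h at room temperature. Tested at 15 concentrations in triplicate.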

The nature of assay [7]: qHTS assay to identify small molecule agonists of H2AX - cell viability counter screen (AID 1224847; calls by dose curve; further: top concentration of the series differs between compounds; nearly all actives have a fitted effect of over 30% in size). The procedure, abridged: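 We seed wild-type CHO-K1 cells overnight, treat them for 3 hr at 37C with compounds in 15-concentration series, and quantify remaining viability by CellTiter-Glo luminescence.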
A short description of assay [8]: qHTS assay to identify small molecule agonists of the estrogen related receptor (ERR) signaling pathway from Tox21 library (AID 1224849; calls by dose curve; further: nearly all actives have a fitted effect of over 15% in size). Conditions: ERR reporter cell line, ONE-Glo luciferase, 18 h; at 92.4 µM (top of the series) unless noted. The procedure, abridged:
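Six hours post-seeding at 37 C/5% CO2, ERR cells receive DMSO-solubilised compounds; after 18 h at 37 C, ONE-Glo reagent is applied and luminescence recorded.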

The nature of assay [9]: qHTS RealTime-Glo MT Cell Viability Assay in HepG2 cells - 24 hour (AID 1224867). Further: nearly all actives have a fitted effect of over 50% in size. Further: potency means the concentration at half of the fitted maximal effect. Put shortly:
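HepG2 cells (600/well) were dispensed with RealTime-Glo reagents, incubated 5 h at 37 °C, then treated with compounds in DMSO for up to 40 h. Nonlytic NanoLuc luminescence reflecting viable cells was read at each stated time point.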

A short description of assay [10]: qHTS RealTime-Glo MT Cell Viability Assay in HEK293 cells - 32 hour (AID 1224868). Further: top concentration of the series differs between compounds; nearly all actives have a fitted effect of over 50% in size. The procedure, abridged: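 HEK293 cells seeded with NanoLuc/prosubstrate reagent, rested 5 h at 37 C, then dosed and kept at 37 C up to 40 h. Nonlytic real-time luminescence from viable cells read at 0, 8, 16, 24, 32 and 40 h.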
A short description of assay [11]: A CellTox Green Cytotoxicity Assay to monitor cytotoxicity in HEK293 cells - 0 hour (AID 1224869). Further: nearly all actives have a fitted effect of over 50% in size. Put shortly: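 Seeding of HEK293 cells together with cytotoxicity dye preceded a 5 h incubation at 37 C/5% CO2. Test compounds in DMSO were then added and fluorescence monitored across 40 h.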
A short description of assay [12]: qHTS RealTime-Glo MT Cell Viability Assay in HepG2 cells - 40 hour (AID 1224870). Further: nearly all actives have a fitted effect of over 50% in size. Further: potency means the concentration at half of the fitted maximal effect. Put shortly:
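HepG2 cells (600/well) mixed with RealTime-Glo MT reagent, settled 5 h at 37 C/5% CO2 before compound addition. Nonlytic NanoLuc luminescence from viable-cell prosubstrate reduction read repeatedly during 40 h treatment at 37 C.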

The target in assay [13] is Luciferin 4-monooxygenase (Photinus pyralis) (UniProt P08659). The experiment in a line: qHTS assay to identify small molecule inhibitors of firefly luciferase (AID 1224835). Further: nearly all actives have a fitted effect of over 25% in size. Put shortly:
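Biochemical qHTS: compounds run as interplate titrations against purified firefly enzyme, with D-luciferin and ATP each at its KM concentration. Light output recorded by CCD imaging.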

The target of assay [14] is Nuclear receptor subfamily 1 group I member 3 (Homo sapiens) (UniProt Q14994). The experiment in a line: qHTS assay to identify small molecule antagonists of the constitutive androstane receptor (CAR) signaling pathway (AID 1224838).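 Further: HepG2 cells stably expressing hCAR with CYP2B6 luciferase reporter stimulated by CITCO; nearly all actives have a fitted effect of over 40% in size.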 Put shortly:
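Reporter luminescence was quantified after 24 h exposure of hCAR/CYP2B6-2.2kb double-stable HepG2 cells to compounds at 15 concentrations in the presence of 50 nM CITCO final.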

For assay [15] the target is unchanged. Description: qHTS assay to identify small molecule agonists of the constitutive androstane receptor (CAR) signaling pathway (AID 1224839). Further: nearly all actives have a fitted effect of over 15% in size. The procedure, abridged: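 A 15-concentration quantitative screen uses HepG2 cells co-transfected stably with human CAR and CYP2B6-2.2kb reporter. Treatment lasts 24 h with 0.75 uM PK11195 final present; ONE-Glo luminescence is the signal.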

Assay [16] is described as follows: qHTS assay to identify small molecule agonists of the hypoxia (HIF-1) signaling pathway - cell viability counter screen (AID 1224844; calls by dose curve; further: nearly all actives have a fitted effect of over 50% in size; further: potency means the concentration at half of the fitted maximal effect). The procedure, abridged:
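Multiplexed with the HRE beta-lactamase assay, this viability read used CellTiter-Glo luminescence (30 min, RT) on HRE-bla ME-180 cells treated 17 hrs with compounds in 0.5% dialyzed FBS medium.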

Assay [17] in a line: qHTS assay to identify small molecule agonists of H2AX (AID 1224845; active means well fitted activation curve with a large enough effect in the signal ratio in the repeat runs, not every such curve was filed as active; the % refers to the signal ratio). The procedure, abridged:
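Wild-type CHO-K1 cells, plated overnight, exposed 3hr at 37C to 15 concentrations (0.76% DMSO final). Lysed, then HTRF anti-pH2AX (S139) cryptate and anti-H2AX-d2 antibodies, 24 hr room temperature; 665/620 nm emission read.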

The nature of assay [18]: qHTS assay to identify small molecule agonists of the hypoxia (HIF-1) signaling pathway (AID 1224846; active means well fitted activation curve with a large enough effect in the signal ratio in the repeat runs, not every such curve was filed as active; the % refers to the signal ratio). Put shortly: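 Hypoxia-pathway activation was scored as increased beta-lactamase from an HRE-controlled reporter in ME-180 cells; plated at 2,000 cells per well with 0.5% dialyzed FBS, they were exposed 17 hrs to compounds and then given CCF4-AM.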
Assay [19] can be described thus: qHTS assay to identify small molecule antagonists of the estrogen related receptor (ERR) signaling pathway from Tox21 library (AID 1224848). Further: nearly all actives have a fitted effect of over 50% in size. The procedure, abridged:
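ERR reporter cell line (from NTP) seeded 2,000 cells/well, rested 6 h at 37 C/5% CO2, then pin-dosed with compounds in DMSO. After 18 h at 37 C, ONE-Glo added; luminescence read after 30 min at room temperature.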
On the % scale 0 is the no-effect control and ±100 the full control effect.

Sequence of Nuclear receptor subfamily 1 group I member 3 (Homo sapiens) (Q14994 whole entry, looked up): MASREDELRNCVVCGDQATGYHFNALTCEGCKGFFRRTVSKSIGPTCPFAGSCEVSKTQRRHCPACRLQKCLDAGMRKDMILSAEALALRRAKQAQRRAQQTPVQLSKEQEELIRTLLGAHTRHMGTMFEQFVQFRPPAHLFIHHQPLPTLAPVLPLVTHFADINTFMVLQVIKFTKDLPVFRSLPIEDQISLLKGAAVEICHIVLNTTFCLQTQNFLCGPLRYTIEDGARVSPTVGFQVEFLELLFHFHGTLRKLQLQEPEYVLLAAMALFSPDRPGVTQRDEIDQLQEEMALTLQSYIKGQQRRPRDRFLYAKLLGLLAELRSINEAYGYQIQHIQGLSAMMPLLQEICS
Sequence of Thyrotropin receptor (Homo sapiens) (P16473 whole entry, looked up): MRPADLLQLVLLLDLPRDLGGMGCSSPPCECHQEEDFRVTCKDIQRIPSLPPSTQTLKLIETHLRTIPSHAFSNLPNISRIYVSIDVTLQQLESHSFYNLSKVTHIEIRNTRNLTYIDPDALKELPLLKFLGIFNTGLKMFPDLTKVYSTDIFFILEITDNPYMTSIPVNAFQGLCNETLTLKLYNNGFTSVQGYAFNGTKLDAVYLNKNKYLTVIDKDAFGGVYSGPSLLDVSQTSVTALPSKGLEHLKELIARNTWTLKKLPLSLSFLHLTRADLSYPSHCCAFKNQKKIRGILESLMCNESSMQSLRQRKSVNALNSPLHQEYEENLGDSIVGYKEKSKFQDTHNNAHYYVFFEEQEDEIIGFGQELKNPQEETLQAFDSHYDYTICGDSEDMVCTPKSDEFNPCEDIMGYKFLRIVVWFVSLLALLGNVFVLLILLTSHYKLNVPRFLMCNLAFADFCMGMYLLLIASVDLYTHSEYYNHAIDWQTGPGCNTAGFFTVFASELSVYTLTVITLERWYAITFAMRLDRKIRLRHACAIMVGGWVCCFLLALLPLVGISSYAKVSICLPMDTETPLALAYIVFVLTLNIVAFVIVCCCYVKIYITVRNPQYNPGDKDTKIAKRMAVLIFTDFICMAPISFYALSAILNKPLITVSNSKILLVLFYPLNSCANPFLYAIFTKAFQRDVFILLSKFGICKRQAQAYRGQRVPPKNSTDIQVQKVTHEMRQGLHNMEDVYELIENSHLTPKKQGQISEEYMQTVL
Sequence of Luciferin 4-monooxygenase (Photinus pyralis) (P08659 whole entry, looked up): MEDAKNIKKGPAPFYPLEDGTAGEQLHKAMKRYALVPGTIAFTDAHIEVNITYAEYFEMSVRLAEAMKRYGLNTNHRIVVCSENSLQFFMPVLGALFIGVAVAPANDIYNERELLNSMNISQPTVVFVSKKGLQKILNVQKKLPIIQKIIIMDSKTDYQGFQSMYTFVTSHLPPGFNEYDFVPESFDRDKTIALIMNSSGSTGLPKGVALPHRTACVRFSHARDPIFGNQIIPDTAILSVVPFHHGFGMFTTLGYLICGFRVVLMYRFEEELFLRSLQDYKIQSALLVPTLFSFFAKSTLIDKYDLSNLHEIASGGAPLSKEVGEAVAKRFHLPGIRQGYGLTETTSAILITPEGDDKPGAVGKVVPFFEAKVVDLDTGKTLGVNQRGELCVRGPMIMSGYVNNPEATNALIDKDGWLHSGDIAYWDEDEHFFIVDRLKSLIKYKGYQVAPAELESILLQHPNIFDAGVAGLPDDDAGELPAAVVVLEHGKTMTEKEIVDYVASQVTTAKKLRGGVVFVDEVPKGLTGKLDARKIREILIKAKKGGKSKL

As to `ICCc1ccccc1`, the Potency entry in assay [1], in [2], in [3], in assay [4], in [5] and in [6] was “inactive” in each case. The Potency result in [7], in assay [10] and in [11] was “inactive” throughout. The activity change, positive = activation in assay [8] was -17.9%. The Potency is 19.1 µM (active) in [9] and 9.57 µM (active) in [12].
As to `CC(C)OC(C)C`, the Potency result in assay [13], in [1], in assay [14], in assay [15], in assay [3] and in [4] was “inactive” each time. Also, the Potency entry in assay [5], in assay [6], in assay [16], in assay [17], in assay [7] and in assay [19] was “inactive” in each case. In addition, the Potency entry in [9], in assay [10], in assay [11] and in assay [12] was “inactive” in each case. Moreover, the call in assay [18] was inactive. In assay [8], the activity change, positive = activation was -8.47%.
Consider `CCCCCCCCCCCCOCCOS(=O)(=O)O`, for which the Potency result in [1], in [2], in [14], in assay [15], in [3] and in assay [4] was “inactive” each time. In addition, the Potency result in assay [5], in assay [6], in [17], in [7], in [9] and in [11] was “inactive” each time. Further, the Potency result in assay [12] is “inactive”. For the same compound, the Potency in assay [16] was 43.6 µM (active). The activity change, positive = activation in [8] was -29.3%.
Take `NC1=NCC2c3ccccc3Cc3ccccc3N12` (stereo not given): the Potency entry in assay [1], in [2], in assay [14], in [15], in [3] and in assay [16] was “inactive” each time. The Potency entry in assay [17], in assay [7], in assay [9], in [10], in assay [11] and in assay [12] was “inactive” in each case. The result in assay [18] was inactive.
In the case of `CC(Oc1c(Cl)cccc1Cl)C1=NCCN1` (stereo not given), the Potency entry in assay [13], in [1], in [3], in assay [5], in assay [6] and in assay [16] was “inactive” in each case. Besides, the Potency result in [17], in assay [7], in assay [19], in assay [10], in assay [11] and in assay [12] was “inactive” each time. In addition, the compound was called inactive in assay [18]. The activity change, positive = activation in assay [8] was -3.99% [at 42.5 µM].
`C[C@@H](N)C(=O)O`: the Potency entry in [13], in [1], in assay [14], in assay [15], in assay [3] and in assay [6] was “inactive” in each case. The Potency result in assay [16], in assay [17], in assay [7], in [10], in assay [11] and in assay [12] was “inactive” throughout. Moreover, the result in assay [18] was inactive.
